Bioassay records: PubChem BioAssay, several laboratories
MazEF act: increases E. coli MazEF RNase cleavage of RNA | activation, % at 20 µM | 350,000 compounds, 0.32% hits | FAM/BHQ RNA-DNA oligo cleavage fluorescence, 5 h | P0AE70 | AID 504720; in the data active = activation above about 50%
BoNT-F LC inh: inhibitors of Botulinum neurotoxin F light chain protease | inhibition, % at 10 µM | AID 588497 | 360,000 compounds, 0.22% hits | Multiplex microsphere protease cleavage assay, flow cytometry; in the data active = inhibition above about 35%, passing the limit was not always enough; inconclusive = no clear call, values can overlap the other calls; note: plate controls were buffer without enzyme for full effect and enzyme alone for no effect
Bead autofluor: flagged as autofluorescent in microsphere protease counterscreen | fluorescence intensity (no concentration beside the values) | compound autofluorescence counterscreen, microsphere flow cytometry; hits give high values | 360,000 compounds, 3.1% hits | AID 624483; in the data active = fluorescence intensity above about 16000; inconclusive = no clear call, values can overlap the other calls
BoNT-A LC inh2: inhibitors of Botulinum neurotoxin A light chain protease. multiplex microsphere protease substrate cleavage, flow cytometry. 360,000 compounds, 0.17% hits. inhibition, % at 10 µM; note: plate controls were buffer without enzyme for full effect and enzyme alone for no effect
Anthrax LF prot: anthrax lethal factor protease inhibition. P15917. multiplex microsphere protease cleavage assay, LF. inhibition, % at 10 µM. 360,000 compounds, 0.12% hits; note: plate controls were buffer without enzyme for full effect and enzyme alone for no effect
Target sequence (P15917 whole entry, looked up): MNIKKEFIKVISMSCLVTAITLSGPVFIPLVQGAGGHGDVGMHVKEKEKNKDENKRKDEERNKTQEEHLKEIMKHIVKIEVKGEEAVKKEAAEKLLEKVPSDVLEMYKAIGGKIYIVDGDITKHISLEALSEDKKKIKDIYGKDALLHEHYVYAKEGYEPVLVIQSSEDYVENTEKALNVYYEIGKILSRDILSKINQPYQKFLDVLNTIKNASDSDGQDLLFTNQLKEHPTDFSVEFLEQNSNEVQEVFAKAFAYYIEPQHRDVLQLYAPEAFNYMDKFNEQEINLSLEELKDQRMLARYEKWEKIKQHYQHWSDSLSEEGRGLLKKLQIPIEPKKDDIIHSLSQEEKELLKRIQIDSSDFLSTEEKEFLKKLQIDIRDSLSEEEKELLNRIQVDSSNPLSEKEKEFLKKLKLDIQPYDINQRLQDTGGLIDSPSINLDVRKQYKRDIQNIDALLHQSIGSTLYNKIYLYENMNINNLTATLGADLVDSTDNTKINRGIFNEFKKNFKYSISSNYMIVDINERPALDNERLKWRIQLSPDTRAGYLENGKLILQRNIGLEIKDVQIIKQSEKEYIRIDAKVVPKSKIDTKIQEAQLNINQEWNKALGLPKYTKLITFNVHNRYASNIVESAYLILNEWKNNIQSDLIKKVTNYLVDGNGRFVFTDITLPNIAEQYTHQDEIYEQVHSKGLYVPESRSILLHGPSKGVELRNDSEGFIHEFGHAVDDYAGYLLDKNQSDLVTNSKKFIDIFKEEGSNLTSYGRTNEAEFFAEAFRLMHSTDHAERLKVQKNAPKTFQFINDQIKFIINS
The depositor's hits bear a star; i = inactive; u = inconclusive; x = no result shown. Rows were chosen to be rich in hits. Some 3.7% of all compounds tested hit in one or more screens of this group. Cut-off read from the data, not from the text of the source, unless noted: active = inhibition above about 30%; inconclusive = no clear call, values can overlap the other calls; inactive = below that.

SMILES | MazEF act | BoNT-F LC inh | Bead autofluor | BoNT-A LC inh2 | Anthrax LF prot
COC(=O)C1(C)NC(c2ccccc2C)C2C(=O)N(c3ccccc3)C(=O)C21 (stereo not given) | -18.6 | 7.7 | 3928 | -5.6 | -6.6
Cc1cc2n(n1)C(c1cn(-c3ccccc3)nc1C)Nc1ccccc1-2 (stereo not given) | -10.2 | -1.3 | 22907* | u | -1.4
Cc1cc(C)c2cc(CN(CCCO)S(=O)(=O)c3ccccc3F)c(=O)[nH]c2c1 | 0.2 | 12.1 | 3526 | -2.4 | -4.9
O=[N+]([O-])c1ccc(NCCc2ccccc2)c(Br)c1 | -1.8 | -15.8 | 3260 | -1.7 | 9.3
Cc1ccc(NC(=O)CCN2CCC(C(N)=O)CC2)cc1 | 1.1 | u | 4580 | 1.9 | 0.6
CC(=O)Nc1nc(=S)n(-c2ccccc2)[nH]1 | 9.7 | 2.0 | 22526* | 2.0 | 0.0
Cc1cc(C)cc(OCCNC(=O)CCc2ccccc2)c1 | -3.0 | -12.1 | 4088 | -0.7 | 11.5
CC(C)C(=O)c1cc2c(cc1NC(=O)c1cccs1)OCCO2 | -8.8 | -4.1 | 23207* | -1.6 | -4.2
COC(=O)c1ccc(Cl)c(NC(=O)CN(c2ccc3c(c2)OCO3)S(C)(=O)=O)c1 | -0.4 | 6.7 | 20796* | 4.4 | -10.8
Cc1ccc(C)c(S(=O)(=O)N2CCCOC2CNC(=O)C(=O)NC2CC2)c1 (stereo not given) | 1.1 | 3.7 | 6422 | -0.7 | -0.2
CN(C)CCNC(=O)Nc1ccc(Cl)c(Cl)c1 | 2.4 | -1.4 | 24214* | -2.2 | -0.7
COC(=O)c1sccc1NC(=O)c1cc(-c2ccc(C)cc2)nc2ccccc12 | -6.4 | -8.2 | 2623 | 0.5 | 0.4
Cc1ccccc1NC(=O)/C(=C\c1cccs1)NC(=O)c1ccco1 | -4.1 | -2.3 | 23554* | -1.5 | -4.0
CCCCCOc1ccc(NC(=O)C2OC3OC(C)(C)OC3C3OC(C)(C)OC23)cc1 (stereo not given) | -1.8 | -2.8 | 2407 | 0.3 | -2.1
COc1ccc(-c2nnc(SCC(=O)NC3CCCCC3)n2N)cc1 | 0.3 | -8.3 | 4381 | 2.0 | -2.0
CCOC(=O)N1CCN(C(=O)C2CC(c3ccccc3OC)=NO2)CC1 (stereo not given) | 0.5 | 8.7 | 20183* | 8.0 | -13.9
CC(C)OCCCNC(=S)NNC(=O)c1ccc(Cl)c(Cl)c1 | 12.0 | -7.3 | 4647 | -1.6 | -7.9
NS(=O)(=O)c1ccc(CCNc2ccn3nc(-c4cccc(C(F)(F)F)c4)cc3n2)cc1 | x | 2.7 | 3681 | 0.6 | 0.2
CCO/C(C)=N/Oc1cnc2ccccc2c1 | x | 2.0 | 5161 | -0.2 | 0.5
CCOC(=O)N1CCC(n2c(SCC(=O)NCCC3=CCCCC3)nc3ccccc3c2=O)CC1 | 0.6 | 8.8 | 19812* | 6.8 | -1.3
Cc1ccccc1Cn1cnc2c([N+](=O)[O-])c(C)c(C)cc21 | 4.4 | 1.6 | 21365* | 0.7 | -0.2
C=CCn1c(COc2ccc(F)cc2)nnc1SCC(=O)N1CC(=O)Nc2ccccc21 | -6.6 | -4.0 | 21515* | -4.4 | 1.0
Cc1occc1C(=O)n1nnc2ccccc21 | -0.9 | x | x | x | x
Nn1c(SCC(=O)Nc2ccccc2F)nc2ccccc2c1=O | 13.9 | -1.9 | 16496* | u | -0.2
Cc1cc(N2CCN(C)CC2)ccc1NC(=O)c1cccc(S(=O)(=O)N2CCc3ccccc3C2)c1 | 50.2* | -11.5 | 4413 | 0.5 | -9.9
SMILES | MazEF act | BoNT-F LC inh | Bead autofluor | BoNT-A LC inh2 | Anthrax LF prot
CCOC(=O)N1CCN(C(=O)CSCc2ccc(Br)cc2)CC1 | 10.0 | -2.5 | 4354 | -1.2 | -6.4
O=C(Nc1ccc(OC(F)(F)F)cc1)C1CCCN(S(=O)(=O)c2cnc[nH]2)C1 (stereo not given) | 8.4 | 3.6 | 5673 | 4.4 | 6.8
CCOc1ccccc1-c1n[nH]c(=S)o1 | 19.1 | -5.9 | 17280* | -4.6 | -1.2
Brc1ccc(OCc2ccccc2)c(CNCc2ccncc2)c1 | 5.5 | -15.4 | 16749* | -3.0 | -9.1
O=C(CN1C(=O)CC(c2ccco2)Sc2ccccc21)NCC1CCCO1 (stereo not given) | -6.0 | 0.5 | 23515* | u | -7.5
CCOC(=O)[C@]12CCCC=C1N(Cc1ccc3c(c1)OCO3)C(=O)[C@H](CC(=O)NCc1ccc(OC)c(OC)c1)C2 | x | 1.4 | 5777 | 0.7 | 5.4
Cc1nc(NC(=O)c2ccccc2)sc1-c1csc(NCCc2ccccc2)n1 | -1.9 | 1.5 | 25254* | 3.9 | 2.0
COC(=O)C1=C(C)Nc2nc(SCc3ccccc3)[nH]c(=O)c2C1c1cccs1 (stereo not given) | -3.7 | -3.1 | 4125 | -0.1 | -5.3
Cc1nnc(NC(=O)CSc2ncnc3scc(-c4ccccc4)c23)s1 | 15.1 | 4.3 | 21836* | u | -1.9
O=C(Cn1cc([N+](=O)[O-])ccc1=O)NCc1ccc(Cl)cc1Cl | -0.7 | 2.8 | 5264 | 1.2 | 1.7
CN(Cc1ccccc1)Cc1c(F)cccc1F | -2.3 | 2.9 | 22850* | -1.7 | -6.3
O=c1ccn([C@@H]2O[C@H](CNS(=O)(=O)C3CC3)[C@@H](O)[C@H]2O)c(=O)[nH]1 | 4.7 | -1.6 | 3886 | -0.5 | -1.4
Cc1ccc(-c2cccc(-c3cc(=O)oc4ccc(C(C)(C)C)cc34)c2)cc1 | -3.9 | -2.3 | 3118 | -0.3 | 1.6
CC(C)CCN1C(=O)c2ccc(C(=O)NCc3ccccn3)cc2C1=O | 2.7 | 5.5 | 4554 | 1.2 | -1.5
Cc1nnc(-c2cnn(-c3ccccc3)c2N)n1Cc1ccc(F)cc1 | -3.3 | 0.2 | 19393* | u | -8.9
COc1cccc(OCCCn2cc(/C=C3/C(=N)N4C=C(C)SC4=NC3=O)c3ccccc32)c1 | -24.3 | -44.6 | 24218* | 49.6* | 4.9
CC(C)CO/C(=N/S(=O)(=O)c1ccccc1)c1ccccc1 | 5.5 | -3.1 | 21474* | -1.4 | -2.9
COC(=O)Cc1c(O)ccn(Cc2ccccc2OC)c1=O | 0.6 | u | 4157 | -0.1 | 2.6
CCOC(=O)C1CCCCN1Cc1ccccc1C(F)(F)F (stereo not given) | 4.6 | 4.2 | 17635* | 5.1 | -3.6
COCCn1c(C)cc(C(=O)COC(=O)CCc2ccc(S(=O)(=O)N3CCOCC3)cc2)c1C | -1.6 | -1.8 | 22125* | u | -3.2
CN(Cc1cc(=O)[nH]c2ccccc12)C(=O)c1ccccc1 | 6.7 | 3.5 | 19977* | 2.2 | -3.3
COc1ccc(C2=NOC(C(=O)N3CCOCC3)C2)cc1OC (stereo not given) | -7.5 | -5.3 | 23787* | -5.0 | -0.2
CCOC(=O)CSc1nnc(Cc2cc(=O)[nH]c(=O)[nH]2)n1-c1cccc(OC)c1 | -5.9 | -1.2 | 21403* | u | -13.9
COCCNc1cc(C)nc2c3c(C)cc(C)nc3nn12 | 2.8 | -0.4 | 23058* | -0.8 | -1.1
Oc1c(Br)cc(Br)cc1CNn1cnnc1 | 4.9 | 19.0 | 3473 | 0.6 | -1.8
SMILES | MazEF act | BoNT-F LC inh | Bead autofluor | BoNT-A LC inh2 | Anthrax LF prot
CCOc1ccc(S(=O)(=O)N/N=C2/CC(c3ccccc3)Oc3ccccc32)cc1 (stereo not given) | 4.8 | 12.3 | 19045* | 7.8 | -6.5
Cc1ccc(CNC(=O)c2ccc(S(=O)(=O)N3CCCCCC3)cc2)cc1 | 1.9 | 0.9 | 3339 | 0.1 | 2.8
COc1ccc(Nc2nc(N3CCOCC3)nc(N3CCOCC3)n2)cc1Cl | 6.5 | -3.1 | 3882 | -1.9 | -20.4
CC(C)CC(=O)c1c[nH]c(C(=O)NCCCn2ccnc2)c1 | 8.3 | 1.7 | 19657* | 1.4 | -2.3
COc1cc(C(=O)Nc2ccc(S(=O)(=O)NC(C)(C)C)cc2)cc(OC)c1OC | 16.1 | 4.8 | 9618 | 1.0 | 0.1
CCOc1ncccc1C(=O)OCC(=O)NCc1ccccc1 | 6.9 | 2.8 | 4081 | 0.1 | -2.4
